SIRT5 inh – sirtuin-5 (human) deacylase inhibition; Q9NXA8; Purified SirT5, succinyl-peptide AMC, trypsin-coupled fluorescence; inhibition, % at 15 µM; 330,000 tested, 1.1% active; AID 652115; in the data active = inhibition above about 15%
Casp6 inh – blocks human caspase-6 cleavage activity | inhibition, % at 12.5 µM | P55212 | 350,000 tested, 0.53% active | purified caspase-6, Z-VEID-R110 cleavage fluorescence;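 active = mean inhibition across replicates at least about 35%, with every replicate also reaching that limit, limit read from the data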
GSIS activator – primary screen for activators of insulin secretion dependent on glucose, INS-1E cells, GLuc reporter luminescence; INS-1E GLuc reporter insulin secretion, 2-3 h; activation, % at 16.6 µM; 370,000 tested, 0.61% active;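 active = lowest replicate activation of at least 40%, so every replicate reaches that level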
ERAP1 HTS inh – ERAP1 (human) enzyme inhibition; Q9NZ08; recombinant ERAP1, Leu-AMC fluorescence, 60 min; inhibition, % at 10.7 µM; 340,000 tested, 0.15% active; AID 652197;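 active = mean replicate inhibition of at least 30%, or all replicates individually reaching that 30% level; inactive = mean below 30% and not every replicate reaching it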
FGF22 binding – binders of recombinant human FGF22 by thermal shift; AID 651658; SYPRO orange fluorescence; percent of sucrose octasulfate shift, DMSO zero; Q9HCT0; activity (Tm shift, normalised), % at 9.99 µM; 340,000 tested, 1.5% active;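 active = mean Tm shift, scaled 0 neutral to 100 positive control, at about 1.3% or above, every replicate too, limit read from the data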
Numbers stand for hits; i = inactive; nt = no result given. Hits are enriched below; roughly 3.3% of the tested compounds scored in any of these assays.

SMILES	SIRT5 inh	Casp6 inh	GSIS activator	ERAP1 HTS inh	FGF22 binding
O=C(NN=Cc1ccccc1Cl)c1ccccc1	i	nt	nt	i	i
C[C@@H]1CN([C@H](C)CO)C(=O)c2cccc(NS(=O)(=O)c3ccc(Cl)cc3)c2O[C@H]1CN(C)C(=O)Nc1ccc(C(F)(F)F)cc1	i	i	i	i	i
CC(C(=O)NCc1cccs1)N1C(=O)c2ccccc2C1=O (centres undefined)	18.8	i	i	i	nt
CN(C)C(=O)[C@H]1[C@H](CO)[C@H]2Cn3c(ccc(C4=CCCCC4)c3=O)[C@@H]1N2C	i	i	i	i	i
COC(=O)C[C@H]1CC[C@@H]2[C@@H](COc3ccc(NC(=O)c4ccc(F)c(F)c4)cc3C(=O)N2C)O1	i	i	i	i	i
O=C(C[C@@H]1CC[C@H]2[C@@H](COC[C@@H](O)CN2Cc2ccc(Oc3ccccc3)cc2)O1)Nc1nccs1	i	i	i	i	i
CC(C)CC#Cc1cnc2c(c1)C(=O)N([C@H](C)CO)C[C@H](C)[C@@H](CN(C)S(C)(=O)=O)O2	i	i	i	i	i
COCC1OC(OC(C)C(O)c2cnc3nc(N)[nH]c(=O)c3n2)C(O)C(OC)C1O (centres undefined)	nt	i	i	33	i
Cc1cc(NC(=O)CSc2ccc3nnc(CCNS(=O)(=O)c4ccccc4)n3n2)no1	i	i	i	i	43.8
CN(C)/C=C/C(=O)c1ccc(Cl)c([N+](=O)[O-])c1	17	i	i	i	i
c1ccc(N=C2SCCCS2)cc1	nt	i	nt	i	43
CCCC(=O)N1CCCC1(C)C(=O)Nc1ccc2c(c1)CCN2C(C)=O (centres undefined)	i	i	nt	i	i
Cc1cc(/C=C2\SC(=O)NC2=O)c(C)n1-c1ccc(N2CCOCC2)cc1	i	i	i	67	i
C[C@@H]1CN([C@@H](C)CO)C(=O)c2cccc(NC(=O)c3nc4ccccc4s3)c2O[C@@H]1CN(C)Cc1ccccc1	i	i	i	i	i
CC(=O)Nc1ccc2c(c1)C(=O)N(C)[C@@H]1CC[C@@H](CC(=O)NCc3ccc(Cl)cc3)O[C@@H]1CO2	nt	i	i	i	i
Cc1ccc(S(=O)(=O)Nc2ccc(-n3c(C)nc4ccccc4c3=O)cc2)cc1	i	i	i	i	i
COc1ccccc1CN1[C@H](CO)[C@H](c2ccccc2)C12CN(C(C)=O)C2	17	i	i	i	i
C#CCCCCCCCCC(=O)NCCCC	i	i	i	i	43.3
C[C@H](CO)N1C[C@H](C)[C@@H](CN(C)C(=O)c2ccc3c(c2)OCO3)Oc2cc(/C=C/c3ccccc3)ccc2S1(=O)=O	16	i	i	i	i
Cc1ccc(N=C2c3ccccc3C(=O)C2[N+](=O)[O-])cc1C (centres undefined)	i	i	i	i	43
Cc1cc(NC(=O)CSc2nnc(C3COc4ccccc4O3)n2N)no1 (centres undefined)	i	i	i	i	42.9
COc1ccc(S(=O)(=O)N2CCC(C(=O)NCc3ccncc3)CC2)cc1Cl	i	i	i	i	i
O=C(NCC[C@@H]1CC[C@H](NC(=O)Nc2cc(F)ccc2F)[C@@H](CO)O1)Nc1ccc(F)cc1	i	i	i	i	i
CC(C)CC#Cc1ccc2c(c1)O[C@H](CN(C)C(=O)C1CCC1)[C@H](C)CN([C@@H](C)CO)S2(=O)=O	i	i	i	i	i
O=C(C[C@H]1C[C@H]2c3cc(NC(=O)Nc4ccccc4F)ccc3O[C@H]2[C@@H](CO)O1)NCc1ccncc1	16	i	i	i	i
SMILES	SIRT5 inh	Casp6 inh	GSIS activator	ERAP1 HTS inh	FGF22 binding
CC(=O)CC[N+](C)(C)C	i	i	i	37	i
O=C(N/N=C/c1c[nH]c2ccc(Br)cc12)c1ccncc1	nt	nt	i	nt	nt
COc1cc(/C=N/NC(=O)c2ccncc2)ccc1OC(=O)c1ccccc1Cl	i	i	i	i	43
CCOc1ccc(CCNC(=O)COC(=O)c2nc3nc(C)cc(C)n3n2)cc1OCC	nt	nt	45.2	nt	nt
O=S(=O)(NC(CO)Cc1ccccc1)c1cc(Cl)ccc1F (centres undefined)	i	i	i	i	i
CC(=O)Nc1ccc(CN2CCCCCC2)cc1	i	i	i	i	i
COc1ccc(OC)c(NC(=O)CSc2nnnn2C)c1	i	i	i	i	43
COc1ccc(NC(=O)N2C[C@@H](O)COC[C@@H]3O[C@@H](CC(=O)N4CCOCC4)CC[C@H]32)cc1	i	i	i	i	i
CC(C1SC(=S)NC1=O)C1SC(=S)NC1=O (centres undefined)	i	68.2	nt	i	i
CNC(=O)C[C@H]1CC[C@@H]2[C@H](COC[C@H](O)CN2Cc2ccncc2)O1	i	i	i	i	i
O=C(Nc1ccccc1F)N[C@@H]1CC[C@@H](CCNS(=O)(=O)c2ccccc2)O[C@H]1CO	i	i	i	i	i
Cc1ccc(NC(=O)CN2C(=O)N/C(=C/c3cc(C)n(-c4cccc(C(=O)O)c4)c3C)C2=O)cc1	19	72	i	i	44
Cc1ccc(C(=O)Nc2cccc(C(F)(F)F)c2)cc1NC(=O)c1c[nH]c2cc(C(F)(F)F)ccc2c1=O	i	i	nt	i	44
COc1ccc2c3c([nH]c2c1)[C@@H](CO)N(C(=O)Nc1ccc(F)cc1)CC31CN(Cc2cc(-c3ccccc3)on2)C1	i	i	i	i	nt
Cc1ccc(NCc2nnc(SCC(=O)c3ccc4c(c3)OCCO4)o2)c(C)c1	i	i	i	i	i
O=[N+]([O-])c1ccc2c(c1)/C(=N\O)c1ccccc1-2	i	i	i	nt	i
Cc1ccc(NC(=S)N(Cc2cccc(Br)c2)CC2CCC(C(=O)O)CC2)cc1 (centres undefined)	i	i	i	i	8.2
CC1CN(S(=O)(=O)c2cc(C(=O)NC(C)c3cccnc3)ccc2Cl)CC(C)O1 (centres undefined)	i	i	43	i	i
C[C@H]1CN([C@@H](C)CO)C(=O)c2cccc(NC(=O)c3cnccn3)c2O[C@H]1CN(C)S(=O)(=O)c1cccs1	i	i	i	i	i
CCn1c(SCc2nc3cc(OC)c(OC)cc3c(=O)[nH]2)nc2ccccc21	i	i	i	i	i
N#C/C(C(=O)N1CCOCC1)=c1/s/c(=C\c2ccccn2)c(=O)n1-c1ccccc1	i	i	i	i	i
COc1ccc2c3c(n(C)c2c1)[C@@H](CO)N(Cc1ccncc1)CC31CCN(C(=O)C2CCCC2)CC1	i	i	i	i	i
Cc1cc(C)nc(NC(=S)Nc2ccc(Br)cc2Cl)c1	i	i	i	i	43
CCOC(=O)C1CCN(C2=C(NS(=O)(=O)c3ccc(Br)cc3)C(=O)c3ccccc3C2=O)CC1	23	i	i	i	i
Oc1c(Br)cc(Br)c2cccnc12	i	i	nt	i	i
SMILES	SIRT5 inh	Casp6 inh	GSIS activator	ERAP1 HTS inh	FGF22 binding
NC(=O)C1CCN(C2=C(NS(=O)(=O)c3ccc(Br)cc3)C(=O)c3ccccc3C2=O)CC1	i	i	i	i	i
COC(=O)C1=C(C)NC(=O)/C1=C\c1cc(C)n(-c2ccccc2)c1C	i	i	i	i	43
Cc1cc(C)n2cc(CSc3ncn[nH]3)nc2n1	i	i	i	i	43
CCCNC(=O)N1[C@@H]2c3ccc(-c4ccc(F)cc4)c(=O)n3C[C@@H]2[C@@H](CO)[C@@H]1C(=O)N1CCCCC1	i	i	i	i	i
COc1ccc2sc3c(=O)[nH]c4ccccc4c3c2c1	nt	nt	103	nt	nt
COc1ccc([N+](=O)[O-])c(S(=O)(=O)c2ccc(Cl)cc2)n1	nt	i	59	i	i
Nc1ncnc2c1ncn2C1O[C@H](CO)[C@@H](O)[C@@H]1O (some centres undefined)	i	i	i	i	i

High-throughput results as filed in PubChem BioAssay.
